From PubChem BioAssay (NCATS)
Inconclusive results are not listed. The source made the active and inactive calls. Unless noted, the call rests on the fitted dose curve; in most records, active means well fitted curve in the direction sought with a large enough effect; inconclusive means small, poorly fitted or top-dose-only effect, or another doubt; inactive means no such curve, though single readings can be large; an effect the other way counts as inactive or inconclusive.

Tests used:
[1] = Cell Viability - BJ (AID 421; calls by dose curve;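 further: potency means the concentration at half of the fitted maximal effect; cells exposed to compound for 40 hours at 37 °C before readout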); conditions: BJ fibroblast viability, qHTS
Method in brief: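 Normal human BJ foreskin fibroblasts, 1500/well in complete medium, treated 40 hr at 37 °C. Cellular ATP by CellTiter-Glo luminescence; normalized to DMSO and 100 uM tamoxifen, AC50 from Hill fit.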

[2] = Cell Viability - Jurkat (AID 426;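 active means dose-dependent loss of cell ATP signal giving a full or clear fitted curve, ranked by lower potency value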; further: potency means the concentration at half of the fitted maximal effect); conditions: qHTS
Method in brief: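 Jurkat (Clone E6-1) cells, 5000/well in complete medium, exposed to compounds for 40 hr at 37C; intracellular ATP measured by CellTiter-Glo luminescence after 20 min at room temperature. AC50 from Hill fits.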

[3] = Cell Viability - Hek293 (AID 427;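 active means compounds whose dose-response curve shows a full or clear partial loss of cell viability, called from curve shape rather than a numeric limit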;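 further: potency means the concentration at half of the fitted maximal effect; cells exposed to compound for 40 hours at 37 °C before reading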); conditions: qHTS
Method in brief: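 HEK293 cells in complete medium were exposed to compound for 40 hr at 37 °C, then cellular ATP was read by CellTiter-Glo luminescence. Data were normalized to DMSO (basal) and 100 uM tamoxifen (100% inhibition), and AC50 came from Hill fits.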

[4] = Cell Viability - HepG2 (AID 433; calls by dose curve;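 further: potency means the concentration at half of the fitted maximal effect; potency for ATP loss meaning cytotoxicity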); conditions: qHTS
Method in brief: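 HepG2 hepatocellular carcinoma cells (1500/well) were treated with compounds for 40 h at 37 °C in complete medium; intracellular ATP was read by CellTiter-Glo luminescence. Data were normalized to DMSO and 100 uM tamoxifen, and AC50 came from Hill fits.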

[5] = Cell Viability - MRC5 (AID 434; calls by dose curve;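 further: potency means the concentration at half of the fitted maximal effect; potency reflects cytotoxicity seen as loss of intracellular ATP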); conditions: MRC5 lung fibroblast viability, qHTS
Method in brief: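 MRC5 normal human lung fibroblasts (1500/well) were treated with compounds for 40 hr at 37 °C in complete medium, and viable cells were measured as intracellular ATP by CellTiter-Glo luminescence. AC50 came from Hill fits, normalized to DMSO and 100 uM tamoxifen.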

[6] = Cell Viability - SK-N-SH (AID 435; calls by dose curve;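 further: potency means the concentration at half of the fitted maximal effect; compound exposure lasted 40 h at 37 °C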); conditions: SK-N-SH neuroblastoma cell viability qHTS
Method in brief: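 SK-N-SH human neuroblastoma cells (1500/well) were exposed to compounds in complete medium for 40 h at 37 °C, and intracellular ATP was then measured by CellTiter-Glo luminescence. AC50 was taken from Hill fits, normalized to DMSO and 100 uM tamoxifen.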

[7] = molecular target: Mitogen-activated protein kinase 10 (Mus musculus) (UniProt Q61831); assay: JNK3 AlphaScreen Assay (AID 530; active means well fitted curve in either direction with a large enough effect, not every such curve was filed as active;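 further: kinase came from lysate of stimulated human HepG2 cells; signal reports phosphorylation of biotinylated GST-cJun 1-79 at Ser73 with 10 µM ATP; on the % scale 0 is the no-effect control and ±100 the full control effect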); conditions: JNK3 lysate, c-Jun phosphorylation; series mostly up to 57.1 µM
Method in brief: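 Inhibitors reduce antibody binding to phosphorylated biotin-cJun, lowering AlphaScreen luminescence. Lysates from HepG2 cells pre-activated by IL-1beta plus TNF-alpha supplied JNK3; compounds were titrated.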

[8] = Cell Viability - N2a (AID 540); conditions: N2a mouse neuroblastoma cell viability; activity change, negative = cytotoxicity: at 92.2 µM (top of the series);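 further: plate controls were DMSO alone for no effect and tamoxifen control for full effect; nearly all actives have a fitted effect of over 45% in size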
Method in brief: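 Mouse neuroblastoma N2a cells, 1500/well, exposed to compounds 40 h at 37 °C in complete medium. Viability measured as cellular ATP by CellTiter-Glo luminescence; AC50 from Hill fits of concentration-response.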

[9] = Cell Viability - NIH 3T3 (AID 541); conditions: NIH 3T3 cell viability, qHTS; activity change, negative = cytotoxicity: at 92.2 µM (top of the series);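 further: plate controls were DMSO alone for no effect and tamoxifen positive control for full effect; nearly all actives have a fitted effect of over 25% in size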
Method in brief: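 Mouse NIH 3T3 fibroblasts, 1000 cells/well, rested 5 hr at 37 °C, then exposed to compound for 40 hr at 37 °C in complete medium. Viability read as intracellular ATP by CellTiter-Glo luminescence; AC50 from Hill-equation fits of concentration-response data.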

[10] = Cell Viability - HUV-EC-C (AID 542); conditions: HUV-EC-C endothelial cell viability, qHTS; series mostly up to 92.2 µM; further: on the % scale 0 is the no-effect control and ±100 the full control effect; nearly all actives have a fitted effect of over 35% in size
Method in brief: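 HUV-EC-C human vascular endothelial cells, 1000/well, exposed to compound for 40 hr at 37 °C in complete medium. Intracellular ATP was read by CellTiter-Glo luminescence. AC50 came from Hill-equation fits of concentration-response data.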

[11] = Cell Viability - H-4-II-E (AID 543); conditions: H-4-II-E rat hepatoma viability; series mostly up to 92.2 µM; further: on the % scale 0 is the no-effect control and ±100 the full control effect; nearly all actives have a fitted effect of over 35% in size
Method in brief: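 Rat hepatoma H-4-II-E cells, 1500 per well, treated 40 h at 37 °C in complete medium. Cellular ATP read by CellTiter-Glo luminescence; AC50 from Hill fits of concentration-response.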

[12] = Cell Viability - SH-SY5Y (AID 544); conditions: SH-SY5Y neuroblastoma cell viability; viability change, negative = cytotoxic: at 92.2 µM (top of the series); further: nearly all actives have a fitted effect of over 55% in size
Method in brief: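 SH-SY5Y human neuroblastoma cells (1500/well) incubated 5 h, then compound-treated 40 h at 37 °C in complete medium. Viability read as intracellular ATP by CellTiter-Glo luminescence after 20 min; AC50 from Hill-equation fits of qHTS concentration-response.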

[13] = Cell Viability - Renal Proximal Tubule (AID 545); conditions: renal proximal tubule cells viability, primary cells of rat origin; series mostly up to 91.7 µM; further: nearly all actives have a fitted effect of over 40% in size
Method in brief: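 Primary rat renal proximal tubule cells (1000/well) were treated with compounds for 40 hr at 37 °C in complete medium. Intracellular ATP was measured by CellTiter-Glo luminescence, and AC50 values came from Hill-equation fits of concentration-response data.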

[14] = Cell Viability - Mesenchymal (AID 546); conditions: mesenchymal cells viability, qHTS; series mostly up to 91.7 µM;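 further: cells exposed to compound for 40 hours before reading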
Method in brief: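 Normal human renal glomerulus-derived kidney mesenchymal cells, 1000 per well in complete medium, were treated with compounds for 40 hr at 37 °C. Viability was read as intracellular ATP by CellTiter-Glo luminescence; AC50 values came from Hill-equation fits of qHTS concentration-response data.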

[15] = Cellular Toxicity (caspase-3) HepG2 (AID 654); conditions: HepG2 caspase-3 activation, luminescence; series mostly up to 92.2 µM;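 further: cells exposed to compound for 16 hours before reading; 0% = DMSO alone and 100% = caspase signal from 100 µM tamoxifen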
Method in brief: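 HepG2 cells (1500/well) were treated 16 h at 37 °C in complete medium, then caspase 3/7 activity was read by Caspase-Glo luminescence. Data were normalized to DMSO and 100 uM tamoxifen; AC50 came from Hill-equation fits of qHTS concentration-response.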

[16] = Cellular Toxicity (caspase-3) Jurkat (AID 655); conditions: Jurkat caspase-3 activation, luminescence; caspase-3 activation: at 92.2 µM (top of the series), DMSO = 0%, tamoxifen = 100%;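 further: cells exposed to compound for 16 h at 37 °C before reading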
Method in brief: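 Jurkat cells (5000/well) in complete medium were treated with compounds for 16 hr at 37 °C, then Caspase-Glo 3/7 luminescence was read after 20 min at room temperature. Data normalized to DMSO (basal) and 100 uM tamoxifen (100%); AC50 from Hill fit.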

[17] = Cellular Toxicity (caspase-3) HUV-EC-C (AID 656); conditions: HUV-EC-C cells, caspase-3 activation (apoptosis), vehicle = 0, 100 µM tamoxifen = 100%; series mostly up to 92.2 µM
Method in brief: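 HUV-EC-C endothelial cells, 1000/well, were pre-incubated 5 hr at 37°C, then exposed to compounds for 16 hr at 37°C. Caspase-Glo 3/7 luminescence was read after 20 min at room temperature. AC50 came from Hill fits, normalized to DMSO and 100 uM tamoxifen.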

[18] = Cellular Toxicity (caspase-3) SHSY5Y (AID 657); conditions: SH-SY5Y caspase-3 activation, DMSO zero, 10 µM staurosporine = 100%; series mostly up to 91.7 µM
Method in brief: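 SH-SY5Y human neuroblastoma cells (1500/well) were treated with compounds for 16 h at 37 °C, then Caspase-Glo 3/7 luminescence was read after 1 h at room temperature. Data normalized to DMSO and 10 uM staurosporine; AC50 from Hill fits.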

[19] = Cellular Toxicity (caspase-3) BJ (AID 658); conditions: BJ fibroblasts, luminescence, normalized: DMSO 0%, staurosporine 100%; series mostly up to 91.7 µM
Method in brief: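 Luminescent aminoluciferin-substrate cleavage reports caspase 3/7 activity in normal human BJ fibroblasts after 16 hr compound exposure at 37 °C. Normalized to DMSO (basal) and 10 uM staurosporine (100%); AC50 from Hill fit of concentration-response.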

[20] = Cellular Toxicity (caspase-3) MRC-5 (AID 659); conditions: MRC-5 cells, luminescence, normalized: DMSO 0%, 10 µM staurosporine 100%; series mostly up to 91.7 µM
Method in brief: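 Luminescence from caspase-cleaved aminoluciferin substrate (Caspase-Glo 3/7, 1 hr RT) reports caspase 3/7 activity in MRC-5 lung fibroblasts after 16 hr compound exposure. Normalized to DMSO basal and 10 uM staurosporine as 100%; AC50 from Hill fits.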

O=C(O)c1ccccc1C(=O)O
inactive: Potency [1] > 92 µM | Potency [2] > 92 µM | Potency [3] > 92 µM | Potency [4] > 92 µM | Potency [5] > 92 µM | Potency [6] > 92 µM | outcome [7] | activity change, negative = cytotoxicity [8] 1.25% | Potency [9] | Potency [10] | Potency [11] | Potency [12] | Potency [13] | Potency [14] | Potency [15] | caspase-3 activation [16] 2.22% | outcome [17] | outcome [18] | outcome [19] | outcome [20]

Cc1ccccc1C(=O)O
inactive: Potency [1] > 92 µM | Potency [2] > 92 µM | Potency [3] > 92 µM | Potency [4] > 92 µM | Potency [5] > 92 µM | Potency [6] > 92 µM | outcome [7] | activity change, negative = cytotoxicity [8] -16.3% | Potency [9] | Potency [10] | Potency [11] | Potency [12] | Potency [13] | Potency [14] | Potency [15] | caspase-3 activation [16] -1.34% | outcome [17] | outcome [18] | outcome [19]

CC(=O)OC(C)=O
inactive: Potency [1] > 92 µM | Potency [2] > 92 µM | Potency [3] > 92 µM | Potency [4] > 92 µM | Potency [5] > 92 µM | Potency [6] > 92 µM | outcome [7] | activity change, negative = cytotoxicity [8] 1.01% | Potency [9] | Potency [10] | Potency [11] | Potency [12] | Potency [13] | Potency [14] | Potency [15] | caspase-3 activation [16] -0.999% | outcome [17] | outcome [18] | outcome [19] | outcome [20]

C=CC(=O)OCCCC
inactive: Potency [1] > 92 µM | Potency [2] > 92 µM | Potency [3] > 92 µM | Potency [4] > 92 µM | Potency [5] > 92 µM | Potency [6] > 92 µM | outcome [7] | activity change, negative = cytotoxicity [8] 10.3% | Potency [9] | Potency [10] | Potency [11] | Potency [12] | Potency [13] | Potency [14] | Potency [15] | caspase-3 activation [16] 0.501% | outcome [17] | outcome [18] | outcome [19]

CCOC(C)(C)C
inactive: Potency [1] > 92 µM | Potency [2] > 92 µM | Potency [3] > 92 µM | Potency [4] > 92 µM | Potency [5] > 92 µM | Potency [6] > 92 µM | outcome [7] | activity change, negative = cytotoxicity [8] -6.59% | Potency [9] | Potency [10] | Potency [11] | Potency [12] | Potency [13] | Potency [14] | Potency [15] | caspase-3 activation [16] -1.17% | outcome [17] | outcome [18] | outcome [19]

CCCCCO
inactive: Potency [1] > 92 µM | Potency [2] > 92 µM | Potency [3] > 92 µM | Potency [4] > 92 µM | Potency [5] > 92 µM | Potency [6] > 92 µM | outcome [7] | activity change, negative = cytotoxicity [8] 3.49% | Potency [9] | Potency [10] | Potency [11] | Potency [12] | Potency [13] | Potency [14] | Potency [15] | caspase-3 activation [16] -0.274% | outcome [17] | outcome [18] | outcome [19] | outcome [20]

CC(=O)CC(C)C
inactive: Potency [1] > 92 µM | Potency [2] > 92 µM | Potency [3] > 92 µM | Potency [4] > 92 µM | Potency [5] > 92 µM | Potency [6] > 92 µM | outcome [7] | activity change, negative = cytotoxicity [8] -14.8% | Potency [9] | Potency [10] | Potency [11] | Potency [12] | Potency [13] | Potency [14] | Potency [15] | caspase-3 activation [16] -2.68% | outcome [17] | outcome [18] | outcome [19]

C=Cc1ccccn1
inactive: Potency [1] > 92 µM | Potency [2] > 92 µM | Potency [3] > 92 µM | Potency [4] > 92 µM | Potency [5] > 92 µM | Potency [6] > 92 µM | outcome [7] | activity change, negative = cytotoxicity [8] 5.72% | Potency [9] | Potency [10] | Potency [11] | Potency [12] | Potency [13] | Potency [14] | Potency [15] | caspase-3 activation [16] 0.756% | outcome [17] | outcome [18] | outcome [19] | outcome [20]

Cc1ccc(C(=O)O)cc1
inactive: Potency [1] > 92 µM | Potency [2] > 92 µM | Potency [3] > 92 µM | Potency [4] > 92 µM | Potency [5] > 92 µM | Potency [6] > 92 µM | outcome [7] | activity change, negative = cytotoxicity [8] 3.7% | Potency [9] | Potency [10] | Potency [11] | Potency [12] | Potency [13] | Potency [14] | Potency [15] | caspase-3 activation [16] 1.89% | outcome [17] | outcome [18] | outcome [19]

c1ccc(Nc2ccccc2)cc1
inactive: Potency [1] > 92 µM | Potency [2] > 92 µM | Potency [3] > 92 µM | Potency [4] > 92 µM | Potency [5] > 92 µM | Potency [6] > 92 µM | outcome [7] | activity change, negative = cytotoxicity [8] -5.87% | Potency [9] | Potency [10] | Potency [11] | Potency [12] | Potency [13] | Potency [14] | Potency [15] | caspase-3 activation [16] 1.36% | outcome [17] | outcome [18] | outcome [19]

NC(N)=S
inactive: Potency [1] > 92 µM | Potency [2] > 92 µM | Potency [3] > 92 µM | Potency [4] > 92 µM | Potency [5] > 92 µM | Potency [6] > 92 µM | outcome [7] | activity change, negative = cytotoxicity [8] 7.78% | Potency [9] | Potency [10] | Potency [11] | Potency [12] | Potency [13] | Potency [14] | Potency [15] | caspase-3 activation [16] 0.321% | outcome [17] | outcome [18] | outcome [19] | outcome [20]
